High-throughput results (PubChem BioAssay)
Hits are enriched below; roughly 12% of the tested compounds scored in any of these assays.
ROMK mod = modulators of human ROMK potassium channel; P48048; Tet-inducible ROMK, thallium flux fluorescence; actives lie on both sides; B-score at 10 µM; 130,000 tested, 2% active; AID 1918;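 active means signal ratio slope over the read window, or its plate-corrected B-score, at least 3 SD from the plate mean, either direction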;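 further: B-score of the F/F0 ratio slope over 7 to 12 s after thallium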
Lmaj promast = Leishmania major promastigote growth inhibition | inhibition, % at 10 µM | 200,000 tested, 9% active | Leishmania major promastigotes, resazurin fluorescence viability; in the data active means inhibition above about 50%;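 further: promastigotes grown with compound for 44 hours at 28 °C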
Insulin prom up = MIN6 insulin promoter up-regulation | MIN6 insulin promoter-GFP reporter, high-content imaging; active compounds read high | z-score at 5 µM | 190,000 tested, 0.3% active | AID 1625;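 active means z-score above 3 at 5 µM with at least 500 cells counted in the well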
INS promoter inh = TRM-6 insulin promoter activity inhibition; TRM-6 cells (human fetal islet line), insulin promoter-eGFP reporter, imaging; reporter expression induced with tamoxifen; inhibition, % at 2 µM; 130,000 tested, 0.9% active; AID 1273;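 active means inhibition above the mean plus 3 SD, with well images judged a real hit on visual review, cut at about 60% in these data, passing the limit was not always enough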
Cl transport mod = KCC2 (human) Cl- transport modulation | Q9H2X9 | KCC2 cells, thallium flux FluoZin-2 fluorescence | B-score of Tl+ flux slope (higher = more flux/activation; lower = inhibition) at 10 µM | 190,000 tested, 2.2% active;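 active means thallium flux slope and its plate-corrected score both differing from the plate sample mean at a set confidence after two filtering rounds, in either direction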;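 further: slope of fluorescence scaled to starting intensity during 10 to 20 s after thallium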
Target sequence (Q9H2X9 whole entry, looked up): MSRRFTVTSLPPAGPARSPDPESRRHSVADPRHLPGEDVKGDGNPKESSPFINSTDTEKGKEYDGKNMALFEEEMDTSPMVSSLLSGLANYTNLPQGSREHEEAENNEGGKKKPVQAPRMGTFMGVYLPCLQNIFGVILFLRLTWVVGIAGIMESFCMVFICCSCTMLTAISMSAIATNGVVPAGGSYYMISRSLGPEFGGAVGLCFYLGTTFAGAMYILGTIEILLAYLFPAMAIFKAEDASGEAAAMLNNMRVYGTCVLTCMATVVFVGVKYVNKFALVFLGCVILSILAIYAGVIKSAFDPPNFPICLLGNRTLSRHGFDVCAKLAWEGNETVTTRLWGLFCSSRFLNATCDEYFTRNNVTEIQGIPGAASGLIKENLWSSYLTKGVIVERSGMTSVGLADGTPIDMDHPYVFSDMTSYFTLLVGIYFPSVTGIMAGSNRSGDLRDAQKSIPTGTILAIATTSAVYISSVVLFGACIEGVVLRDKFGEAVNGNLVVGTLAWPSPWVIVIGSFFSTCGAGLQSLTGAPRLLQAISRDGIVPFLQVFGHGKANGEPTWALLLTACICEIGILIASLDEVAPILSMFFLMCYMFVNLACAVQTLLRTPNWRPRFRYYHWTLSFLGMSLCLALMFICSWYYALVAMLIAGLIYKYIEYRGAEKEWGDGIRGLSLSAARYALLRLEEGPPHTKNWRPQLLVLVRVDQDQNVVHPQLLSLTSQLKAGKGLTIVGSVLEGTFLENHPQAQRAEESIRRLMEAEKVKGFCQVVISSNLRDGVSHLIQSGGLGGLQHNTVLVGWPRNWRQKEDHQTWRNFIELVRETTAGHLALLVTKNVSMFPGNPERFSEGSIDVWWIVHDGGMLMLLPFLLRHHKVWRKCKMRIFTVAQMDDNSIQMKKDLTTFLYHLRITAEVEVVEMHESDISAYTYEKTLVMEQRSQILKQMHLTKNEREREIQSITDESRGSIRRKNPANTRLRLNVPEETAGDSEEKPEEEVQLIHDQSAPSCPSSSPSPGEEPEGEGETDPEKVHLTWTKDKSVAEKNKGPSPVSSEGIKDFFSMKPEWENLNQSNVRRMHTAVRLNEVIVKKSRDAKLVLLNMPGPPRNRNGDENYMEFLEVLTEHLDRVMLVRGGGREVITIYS
WT yeast gro inh = growth inhibition of WT yeast, mitochondrial fusion screen | mitochondrial fusion phenotypic screen, WT strain | inhibition, % at 10 µM | 190,000 tested, 2.1% active | AID 1362; in the data active means inhibition above about 58%; tested in S. cerevisiae
The depositor's hits bear a star; . = not tested or not shown.

SMILES	ROMK mod	Lmaj promast	Insulin prom up	INS promoter inh	Cl transport mod	WT yeast gro inh
Cc1ccccc1C(=O)O/N=C/c1c(N2CCOCC2)n(C)c2ccccc12	.	99.6*	-1.45	.	0.629	15.7
CN(c1ccccc1)S(=O)(=O)c1ccc(Cl)c(C(=O)Nc2ccc(-c3nc4ccccc4[nH]3)cc2)c1	.	95.7*	-0.18	14.8	0.0706	-23.6
CCOC(=O)c1c(NC(=O)Cn2cc([N+](=O)[O-])cn2)sc2c1CCC2	.	-4.1	-0.13	-33.3	-0.169	9.2
CCOC(=O)c1c(N)n(-c2ccc(N)cc2)c2nc3ccccc3nc12	0.23	1.0	-0.22	-28.6	-0.0626	-8.4
O=C1NC(Nc2nccs2)(C(F)(F)F)C(=O)N1CCc1ccccc1 (stereo not drawn)	1.42	0.9	-0.07	.	-2.58*	-12.0
Cc1ccc(NC(=O)C2CC(=O)n3c(nc4ccccc43)N2)cc1 (stereo not drawn)	0.393	-9.6	0.1	.	.	-1.4
COc1cc(OC)cc(C(=O)NCCC(=O)NCCc2ccc(OC)c(OC)c2)c1	-0.0403	56.8*	0.08	-24.3	-0.28	-12.6
O=C(c1ccc(Cn2c(=O)[nH]c3ccccc3c2=O)cc1)N1CCN(c2ccc(Cl)cc2)CC1	1.38	95.9*	-0.39	-81.8	.	53.7
Cc1ccc(NC(=O)CN2CCC(NC(=O)Cc3ccccc3)CC2)c(C)c1	-0.242	69.7*	-0.06	-32.4	0.0534	-1.3
CCOC(=O)C1=C(C)N=C2c3ccccc3C(=O)C2C1c1ccc(Cl)cc1 (stereo not drawn)	-0.228	96.2*	-0.78	0.0	-0.386	48.3
COc1ccc(CCN(C)CCC(=O)Nc2cccc(C)c2)cc1OC	.	.	-0.83	.	0.24	.
C/C(=N\NC(=O)C(N)=O)c1cccc([N+](=O)[O-])c1	-0.132	-2.2	0.52	.	1.24	-5.6
Cc1ccc(C)c(N(CC(=O)NC(C)(C)C)C(=O)CNC(=O)c2cccs2)c1	-0.468	-4.2	0.83	.	1.3	8.6
Cc1cc(C)n2nc(C(=O)N3CCN(c4ccc([N+](=O)[O-])cc4)CC3)nc2n1	-1.69	0.8	-0.46	.	-0.0849	9.3
COc1ccccc1NC(=O)CCc1c(C)nc2c(-c3ccc(F)cc3)c(C)nn2c1C	.	.	0.5	.	0.97	.
Cc1cccc(NC(=S)N/N=C/c2cccc([N+](=O)[O-])c2)c1	.	-2.0	0.53	41.7	.	0.2
O=C(c1ccc(Cl)cc1)C(Cn1cncn1)C(Sc1ccccc1)c1ccccc1 (stereo not drawn)	.	91.8*	0.06	-25.0	-0.713	33.0
OCC1(Cc2ccccc2C(F)(F)F)CCN(Cc2ccccc2)CC1	-3.27	81.4*	-0.01	.	-0.558	-7.1
O=C(CC1Nc2ccccc2NC1=O)Nc1cc(Cl)cc(Cl)c1 (stereo not drawn)	0.648	50.7*	.	-26.9	.	0.8
FC(F)Oc1cccc2cccnc12	0.111	-5.9	0.67	-375.0	1.01	-12.1
Cc1onc(-c2ccccc2)c1C(=O)N1CCCc2ccccc21	.	98.4*	-0.7	.	-1.58	-3.6
COc1ccc2[nH]c(=O)c(CN(C(C)=O)C3CCCCC3)cc2c1	0.471	-0.7	-1.11	.	.	17.2
O=C(Nc1ccccc1)c1cc2ccccc2o1	-0.784	2.6	-0.38	-71.4	0.00861	33.6
C=C(C)C1CC=C(CN2CCC(C(=O)OCC)CC2)CC1 (stereo not drawn)	-0.814	94.7*	-0.48	-76.9	.	10.5
Cn1cc(-c2nc3ccccc3[nH]2)c2ccccc21	-0.0113	49.6	0.8	100.0*	.	13.6
SMILES	ROMK mod	Lmaj promast	Insulin prom up	INS promoter inh	Cl transport mod	WT yeast gro inh
COc1ccc(/C=C/C(=O)Nc2cccc(S(=O)(=O)N3CCCC3)c2)cc1OC	-0.0427	55.2*	-0.52	.	-0.642	5.7
Cc1sc2nc3c4ccccc4c(NCc4ccco4)nn3c(=O)c2c1C	.	9.3	-1.25	.	0.53	62.6*
CC1CCC(N(C(=O)c2csnn2)C(C(=O)NC(C)(C)C)c2cccnc2)CC1 (stereo not drawn)	-0.0603	17.0	0.9	.	-0.444	1.6
Nc1ccccc1Nc1cc(-c2ccccc2)nn1-c1cccc(Cl)c1	.	6.8	-0.04	-218.4	0.455	67.7*
COc1ccc(/C=C(/C(=O)NCc2ccccc2)c2ccccc2)cc1	-2.68	92.3*	-0.72	13.3	-3.25	32.7
CC(=O)NC(=S)NNC(=O)COc1ccc(Br)cc1	0.0216	86.6*	-0.35	-50.0	0.00903	9.9
CCNC(=S)N(Cc1cccs1)Cc1cc2cc(OCC)ccc2[nH]c1=O	-0.103	96.2*	-0.45	-39.5	0.279	-12.7
O=C(NC1CCN(Cc2ccccc2)CC1)C(NS(=O)(=O)c1cccc2nsnc12)c1ccccc1 (stereo not drawn)	-1.38	51.0*	0.17	.	-1.5	-5.5
O=C(/C=C/c1ccco1)NC(=S)Nc1ccccc1N1CCOCC1	-0.927	6.9	-0.97	-25.7	-0.755	5.5
O=C(Nc1cccc(F)c1)N1CCN(C/C=C/c2ccccc2)CC1	.	68.3*	.	71.4	-0.825	3.4
N#Cc1cc(-c2ccccc2)[nH]c1-c1nccc2ccccc12	.	.	-0.73	.	-0.673	.
CC(=O)c1ccc(NCC2COc3ccccc3O2)c([N+](=O)[O-])c1 (stereo not drawn)	-0.776	49.3	-1.51	.	-1.15	-0.3
CSc1ccccc1NC(=O)CO/N=C(\C)c1cc2ccccc2o1	0.361	95.3*	0.13	-5.6	0.127	53.6
COC(=O)c1c(NC(=S)NN2CCN(C)CC2)sc2c1CCC(C)C2 (stereo not drawn)	1.09	100.1*	-3.4	.	0.298	97.8
CC(/C=C/c1ccccc1)=N\Nc1nc(-c2ccccc2)cs1	.	69.1*	-0.78	0.0	-2.28	24.5
CC(=O)c1c(C(C)=O)c(C)n(-c2nc(-c3ccc(Br)cc3)c(C)s2)c1C	0.0559	29.3	.	8.3	-0.0232	24.6
O=C(NCc1ccc2c(c1)OCO2)c1ccc(CSCc2ccccc2Cl)o1	.	4.1	-0.14	-30.0	-0.592	41.6
Oc1ccccc1-c1nc2cnccn2c1Nc1ccc2c(c1)OCCO2	-1.71	77.2*	0.35	12.9	-0.803	20.2
Cc1cc(NCCCn2ccnc2)n2nc(C)c(-c3ccc(Cl)cc3)c2n1	.	98.1*	.	56.5	1.37	64.5*
O=C(NC1=NCCS1)c1sc2cc(Cl)cc(Cl)c2c1Cl	0.122	75.8*	1.25	-28.9	-0.0939	15.3
CN(Cc1cccs1)C(=O)c1ccc(S(=O)(=O)NCc2ccco2)cc1	.	.	-0.32	.	-1.22	.
Cn1c(SCC(=O)c2ccccc2)nnc1C1CC1	0.5	-5.0	-0.07	.	.	18.3
O=C(Cc1c(O)c2ccccc2[nH]c1=O)NCc1ccccc1F	.	-4.1	0.57	-53.9	0.178	60.0*
Cn1c(N)c(C(=O)COC(=O)c2ccc(Cl)c(S(=O)(=O)N3CCCCC3)c2)c(=O)n(C)c1=O	.	87.6*	0.22	10.3	-0.336	19.3
COc1ccccc1-n1cnc2cc(NCc3cccs3)ccc21	.	96.4*	-1.38	-257.1	-1.67	.
O=C(CN1C(=O)NC2(CCCCC2)C1=O)Nc1cccc(S(=O)(=O)N2CCOCC2)c1	.	.	-0.45	.	0.541	.
